Results published in PubChem BioAssay (NCATS).
Several values for one entry are separate records, joined by “and”; a condition that tells them apart may be missing. Equal values may be shown once. Records with an inconclusive call do not appear. Activity calls are given as the source filed them. The call rests on the fitted dose curve; in most records, active means well fitted inhibition curve with a large enough effect; inconclusive means small, poorly fitted or top-dose-only effect; inactive means flat fitted curve, though single readings scatter.

Legend:
[1] = system: CRL-7250; experiment: qHTS assay to identify novel small-molecules to repurpose for Merkel cell carcinoma treatment (AID 1296009); conditions: MCC and control cell lines, CellTiter-Glo viability, 72 h; series mostly up to 44.8 µM
How it was run: (§1)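 qHTS format: cells treated with library compounds in DMSO across 8 (NPC) or 11 (MIPE) concentrations. Readout after 72 hr at 37 degree celsius was CellTiter-Glo luminescence.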

[2] = system: CRL-7250; experiment: Cytotoxic Profiling of Annotated Libraries Using Quantitative High-Throughput Screening (AID 1296008); conditions: Five cell lines viability, CellTiter-Glo ATP luminescence, 48-72 h; max response: hits give low values; on max response: on the % scale 0 is the no-effect control and ±100 the full control effect
How it was run: (§2)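 Compounds were pin-transferred onto cells and incubated 48 or 72 hr at 37 degree Celsius, 95% humidity. CellTiter-Glo was added, plates sat 10 min at room temperature, then ATP-coupled luminescence was imaged as the viability read-out.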

[3] = system: HaCat; experiment: as above; conditions: Five cell lines viability, CellTiter-Glo ATP luminescence, 48-72 h; max response: hits give low values
How it was run: as §2

[4] = system: KB-3-1; experiment: as above; conditions: Five cell lines viability, CellTiter-Glo ATP luminescence, 48-72 h; max response: hits give low values
How it was run: as §2

[5] = system: NIH3T3; experiment: as above; conditions: Five cell lines viability, CellTiter-Glo ATP luminescence, 48-72 h; max response: hits give low values
How it was run: as §2

[6] = system: HACAT; experiment: qHTS assay to identify novel small-molecules to repurpose for Merkel cell carcinoma treatment (AID 1296009); conditions: MCC and control cell lines, CellTiter-Glo viability, 72 h; at 44.8 µM (top of the series) unless noted
How it was run: as §1

[7] = system: MCC-13; experiment: as above; conditions: MCC and control cell lines, CellTiter-Glo viability, 72 h; series mostly up to 46 µM
How it was run: as §1

[8] = system: MCC-26; experiment: as above; conditions: MCC and control cell lines, CellTiter-Glo viability, 72 h; series mostly up to 46 µM
How it was run: as §1

[9] = system: MKL-1; experiment: as above; conditions: MCC and control cell lines, CellTiter-Glo viability, 72 h; series mostly up to 46 µM
How it was run: as §1

[10] = system: MKL-2; experiment: as above; conditions: MCC and control cell lines, CellTiter-Glo viability, 72 h; series mostly up to 46 µM
How it was run: as §1

[11] = system: PC15; experiment: qHTS profiling for inhibitors of Plasmodium falciparum proliferation (AID 504749); conditions: P. falciparum in erythrocytes, SYBR Green DNA, 72 h; series mostly up to 28.7 µM
How it was run: (§3)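 Parasite proliferation within erythrocytes, 72 h exposure. Endpoint: SYBR Green I fluorescence after overnight lysis at room temperature. Controls: 0.29 uM artemisinin, DMSO.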

[12] = system: PC26; experiment: as above; conditions: P. falciparum in erythrocytes, SYBR Green DNA, 72 h; series mostly up to 28.7 µM
How it was run: as §3

[13] = system: SC27B; experiment: as above; conditions: P. falciparum in erythrocytes, SYBR Green DNA, 72 h; series mostly up to 28.7 µM
How it was run: as §3

[14] = system: TAB109; experiment: as above; conditions: P. falciparum in erythrocytes, SYBR Green DNA, 72 h; series mostly up to 28.7 µM
How it was run: as §3

[15] = system: TAB113; experiment: as above; conditions: P. falciparum in erythrocytes, SYBR Green DNA, 72 h; series mostly up to 28.7 µM
How it was run: as §3

[16] = system: TAB165; experiment: as above; conditions: P. falciparum in erythrocytes, SYBR Green DNA, 72 h; series mostly up to 28.7 µM
How it was run: as §3

[17] = system: W2; experiment: as above; conditions: P. falciparum in erythrocytes, SYBR Green DNA, 72 h; series mostly up to 28.7 µM
How it was run: as §3

[18] = system: HEK293; experiment: Cytotoxic Profiling of Annotated Libraries Using Quantitative High-Throughput Screening (AID 1296008); conditions: Five cell lines viability, CellTiter-Glo ATP luminescence, 48-72 h; max response: hits give low values; on max response: on the % scale 0 is the no-effect control and ±100 the full control effect
How it was run: as §2

[19] = system: PC49; experiment: qHTS profiling for inhibitors of Plasmodium falciparum proliferation (AID 504749); conditions: P. falciparum in erythrocytes, SYBR Green DNA, 72 h; series mostly up to 28.7 µM
How it was run: as §3

[20] = system: HEK293T; experiment: qHTS assay to identify novel small-molecules to repurpose for Merkel cell carcinoma treatment (AID 1296009); conditions: MCC and control cell lines, CellTiter-Glo viability, 72 h; at 44.8 µM (top of the series)
How it was run: as §1
Further: nearly all actives have a fitted effect of over 60% in size.
Potency means the concentration at half of the fitted maximal effect.

COC1=CC(=O)C[C@@H](C)[C@]12Oc1c(Cl)c(OC)cc(OC)c1C2=O
inactive: outcome [1]

CC(C)=CCOc1c2occc2cc2ccc(=O)oc12
inactive: max response [2] -11.3% | outcome [3] | max response [4] -18.5% | max response [5] -0.907% | outcome [6] | Potency [7] | Potency [8] | Potency [9] | Potency [10]

CCOC(=O)C1(c2ccccc2)CCN(CCC(C#N)(c2ccccc2)c2ccccc2)CC1
inactive: max response [3] -18.2% | max response [4] -29% | max response [5] -8.7% | Potency [7] | Potency [8] | Potency [9]
active: Potency [11] 12.6 µM | Potency [12] 6.75 µM | Potency [13] 2.82 µM | Potency [14] 3.16 µM | Potency [15] 2.24 µM | Potency [16] 2.51 µM | Potency [17] 4.78 µM | Potency [18] 7.5 µM

Cc1ccnc2c1NC(=O)c1cccnc1N2C1CC1
inactive: outcome [1]

CC1=C2C[C@@H]3[C@@H](CC=C4C[C@@H](O)CC[C@@]43C)[C@@H]2CC[C@]12O[C@H]1C[C@H](C)CN[C@H]1[C@H]2C
inactive: max response [2] 4.78% | outcome [3] | max response [4] 6.86% | max response [5] 0.588% | outcome [6] | Potency [7] | Potency [8] | Potency [9] | Potency [10]

O=C(O)P(=O)(O)O
inactive: max response [4] -7.16% | outcome [1]

CCC1(C2=NCCN2)Cc2ccccc2O1 (centres undefined)
inactive: Potency [11] | Potency [12] | Potency [19] | max response [2] -2.42% | max response [18] 2.14% | max response [5] -1.86% | Potency [7] | Potency [9] | Potency [10]
active: Potency [16] 11.2 µM | Potency [17] 3.79 µM

c1ccc2c(c1)OCC(C1=NCCN1)O2 (centres undefined)
active: Potency [2] 23.7 µM | Potency [18] 18.8 µM | Potency [5] 15 µM | Potency [9] 26.6 µM | Potency [10] 5.96 µM
inactive: Potency [11] | Potency [12] | Potency [13] | Potency [14] | Potency [15] | Potency [16] | max response [4] 29.1%

CNC(=O)N1N=C(c2ccc(N)cc2)c2cc3c(cc2CC1C)OCO3 (centres undefined)
active: Potency [18] 23.1 µM | Potency [10] 7.43 µM
inactive: max response [3] -13.3% and -0.52% | max response [5] -39.3% | Potency [9]

c1ccc(C2CC2)c(OCC2=NCCN2)c1
inactive: Potency [11] | Potency [12] | Potency [19] | Potency [13] | Potency [14] | Potency [15] | Potency [16] | max response [18] -2.25% | outcome [3] | max response [4] 1.77% | max response [5] -5.7% | outcome [6] | Potency [7] | Potency [8] | Potency [9] | Potency [10]
active: Potency [17] 13.5 µM

CN(N=O)C(=O)N[C@@H]1[C@@H](O)[C@H](O)[C@@H](CO)O[C@@H]1O
inactive: outcome [1]

COc1ccccc1N1CCNCC1
inactive: Potency [11] | Potency [12] | Potency [19] | Potency [13] | Potency [14] | Potency [15] | Potency [16] | Potency [17] | outcome [18] | outcome [3] | max response [4] -11% | max response [5] -4.83% | outcome [6] | outcome [20] | Potency [7] | Potency [9] | Potency [10]

Cc1ccc(-c2cc(C(F)(F)F)nn2-c2ccc(S(N)(=O)=O)cc2)cc1
inactive: outcome [1]

CC(C)(C(=O)O)c1ccc(C(O)CCCN2CCC(C(O)(c3ccccc3)c3ccccc3)CC2)cc1 (centres undefined)
inactive: outcome [1]

Fc1ccc(C(OCCN2CCN(CCCc3ccccc3)CC2)c2ccc(F)cc2)cc1
active: Potency [11] 11.2 µM | Potency [12] 12 µM | Potency [19] 8.91 µM | Potency [13] 8.91 µM | Potency [14] 7.94 µM | Potency [15] 8.91 µM | Potency [16] 4.47 µM | Potency [17] 4.26 µM | Potency [2] 13.2 µM | Potency [18] 18.7 µM and 21.1 µM | Potency [4] 23.1 µM | Potency [9] 9.44 µM | Potency [10] 23.5 µM and 4.73 µM

CCN(CC)CCN1C(=O)CN=C(c2ccccc2F)c2cc(Cl)ccc21
inactive: Potency [11] | Potency [12] | Potency [19] | Potency [13] | Potency [15] | max response [2] -7.13% | max response [3] 0.85% | max response [4] -5.99% | outcome [5] | Potency [7] | Potency [9] | Potency [10]
active: Potency [17] 4.78 µM

C[C@]12C/C(=C/O)C(=O)C[C@@H]1CC[C@@H]1[C@@H]2CC[C@@]2(C)[C@H]1CC[C@]2(C)O
inactive: Potency [11] | Potency [12] | Potency [19] | Potency [13] | Potency [14] | Potency [15] | Potency [16] | max response [18] -8.16% | outcome [3] | max response [4] -12.7% | max response [5] 1.95% | outcome [6] | Potency [7] | Potency [8]

CCC(COC(=O)c1cc(OC)c(OC)c(OC)c1)(c1ccccc1)N(C)C (centres undefined)
active: Potency [17] 6.75 µM
inactive: Potency [11] | Potency [12] | Potency [19] | Potency [13] | Potency [14] | Potency [15] | max response [2] -3.97% | outcome [3] | max response [4] 3.84% | outcome [5] | outcome [6] | Potency [7] | Potency [8] | Potency [9] | Potency [10]

Cc1cccc(Nc2ccncc2S(=O)(=O)NC(=O)NC(C)C)c1
inactive: outcome [1]

CN1C[C@H](CNC(=O)OCc2ccccc2)C[C@@H]2c3cccc4c3c(cn4C)C[C@H]21
inactive: Potency [19] | max response [3] -40.8% | max response [4] -8.28% | Potency [7] | Potency [8]
active: Potency [12] 13.5 µM | Potency [14] 5.62 µM | Potency [15] 12.6 µM | Potency [16] 10 µM | Potency [17] 4.78 µM

Cn1ccc2cc3c(cc21)CCN3C(=O)Nc1cccnc1
inactive: outcome [1] inactive [at 17.4 µM]

C=C1C[C@@H]2[C@H](CC[C@]3(C)C(=O)CC[C@@H]23)[C@@]2(C)C=CC(=O)C=C12
inactive: max response [4] -16.4% | Potency [7]
active: Potency [10] 13.3 µM

CC(=O)OCC(CCn1cnc2cnc(N)nc21)COC(C)=O
inactive: outcome [1]

Cc1nc2n(c(=O)c1CCN1CCC(c3noc4cc(F)ccc34)CC1)CCC[C@H]2O
inactive: outcome [1] inactive [at 17.4 µM]
